For one assay, the target named is NPC1L1. Put plainly: pooled miR-30 sensor sort-seq; sequence = guide strand. The note with it: shRNA.
Sequence TTGTGTAAGGCTCACTCTGGGC yielded a sensor-assay potency score (higher = more potent) of -1.01.

TTGGGGTCCACCATCTTGCTTT displayed a sensor-assay potency score (higher = more potent) of -0.775. As for TTGTCAGCTGTGGAGACTCGGG, the sensor-assay potency score (higher = more potent) is -1.23.

Sequence TAAAACACATTGGTGATCGTGT came in with a sensor-assay potency score (higher = more potent) of 0.009. Take TTGTGATAGGCCATGAACCTGG: the sensor-assay potency score (higher = more potent) is -0.611. The sequence TTGATCTCGTCTTCCAGAGAGC had a sensor-assay potency score (higher = more potent) of -1.19.

TTGTTGGGCAAGAAGTTGCTGA: the sensor-assay potency score (higher = more potent) is -0.757. Take TTATGGAACTGCTCCACCGAGG: the sensor-assay potency score (higher = more potent) was -0.788.

In the case of TTGGAGTCCACCATCACTCGGC, the sensor-assay potency score (higher = more potent) was determined as 0.203. Consider TTGATAGAACCTTCAAAGCTGT, for which the sensor-assay potency score (higher = more potent) is -0.451.

Take TTGGAGAGTGTCATGAGGCTTC: the sensor-assay potency score (higher = more potent) was -0.0939. TTGGTGATCGACAGACTCGCTT gave a sensor-assay potency score (higher = more potent) of 0.12.

A further assay has as its target NPEPL1. The description is as above. Conditions: shRNA.
In turn, TTGATTTCCACCGTCTTCCCTG had a sensor-assay potency score (higher = more potent) of -0.0975.

TCGCTCACCAGCATGCACCGGT showed a sensor-assay potency score (higher = more potent) of -0.443. Turning to TCGCAGACCATCACAATGCAGC, the sensor-assay potency score (higher = more potent) is -1.2. Take TAGAGGGGACAGCTGTCCGTGG: the sensor-assay potency score (higher = more potent) was -0.837. TTGTCTTTGAAACCCTGCTTGA registered a sensor-assay potency score (higher = more potent) of -0.575. In turn, TTCATGTCCGCCACAGCTGAGG had a sensor-assay potency score (higher = more potent) of -1.03.

TTCGCTAAGCACTGCAATGTGG showed a sensor-assay potency score (higher = more potent) of -0.589. In turn, TCGGTGTTCATCTCATTGCAGG came in with a sensor-assay potency score (higher = more potent) of -1.16. As to TTGCAAGCATAGGACACGCCAT, the sensor-assay potency score (higher = more potent) is -0.766.

A further assay concerns the target NPR1. The description is as above. Conditions: shRNA.
TTGTCCAGGATGTTGCTGCTGT yielded a sensor-assay potency score (higher = more potent) of -0.0226. With TTTCGTGTCAGCTCAATGCGTT, the sensor-assay potency score (higher = more potent) was found to be 0.0994.

In turn, TTGTAGTTCAGTACAACCCTGA yielded a sensor-assay potency score (higher = more potent) of 0.392.

Sequence TAGACTCCATTCTTGAGGCTGT gave a sensor-assay potency score (higher = more potent) of 0.414. The same measure, in the same setting: as for TTCTCCAGCTGCATCTTCCTGT, the figure is -0.0836. Regarding TTCCTGTATATGAAGAAGGAGA, the sensor-assay potency score (higher = more potent) is -1.29. The sequence ATACTCGTCCTTGACACCGAAG gave a sensor-assay potency score (higher = more potent) of -1.26.

Sequence TATAATATGCTGTCTTGGCAAA had a sensor-assay potency score (higher = more potent) of -1.35. Sequence TTCGGTTCCACATCCGCTGAGT displayed a sensor-assay potency score (higher = more potent) of 0.0187. The sequence TTAGACTCCATTCTTGAGGCTG gave a sensor-assay potency score (higher = more potent) of 0.316. As for TCATTGGTGAGTGAGTACCGGA, the sensor-assay potency score (higher = more potent) was -1.01.

A further assay deals with NPSR1. The assay is described as above. The note with it: shRNA.
Turning to TTTTAATCCAAATAGTTCGGAT, the sensor-assay potency score (higher = more potent) was -0.423. On the same count and under the same terms, as for TTGCTTTTAATCCAAATAGTTC, the figure is -1.33; as for TACCCTTCCAGTTCTCTCGTTG, 0.107. The sequence TTTGAGATGAGTCCTCGGTTAT returned a sensor-assay potency score (higher = more potent) of -1.18.

With TGAATCGCCAATTAATATCTGT, the sensor-assay potency score (higher = more potent) was -0.0374. Sequence TTAAAGGAGTAGTAGAAGGAAC displayed a sensor-assay potency score (higher = more potent) of -1.01. The sequence TTTCAGTGCAAGCCACTGGGGA returned a sensor-assay potency score (higher = more potent) of -0.49.
Further: reference of the scale not given here.
